# In ChEMBL document CHEMBL4513216, “Probing the Open Global Health Chemical Diversity Library for Multistage-Active Starting Points for Next-Generation Antimalarials” (ACS Infect Dis, 2020):
# About 8,600 (12%) of roughly 69,000 compounds showed an effect of 50% or more. The sample holds strong results, similar compounds and a random draw of the others, so the mix is not that of the screen.
# System: Plasmodium berghei
# Assay: Screen against P. berghei liver stage (PbLuc), transformed with Luciferase, at 10uM
# Type: functional, HepG2
# Details: tested at 10 uM
row,Compound,INHIBITION [%]
1,CCN(Cc1ccncc1)CC1(C)Cc2c(N)nc(N)nc2O1 (stereo not given),14.27
2,CC(C)CS(=O)(=O)N1C[C@@H]2C[C@H](C(=O)N3CCCC3)[C@H](C1)O2,32.5
3,Cc1cc(C)c(CNc2ncnc3ccccc23)c(=O)[nH]1,14.7
4,CN(Cc1nc2ccsc2c(=O)[nH]1)CC1CCCCC1,-21.8
5,COc1ccc(C(C)NCc2c[nH]nc2C)cc1Br (stereo not given),43.9
6,O=C1NC2(CCc3ccccc31)CCN(C(=O)c1cccnc1)C2 (stereo not given),12.085
7,COc1cc(OC)c2nc(NCCN3CCNC3=O)cc(C)c2c1,7.92
8,CCc1c(C(=O)N2CCN(c3cnccn3)CC2)cnn1C(C)(C)C,-0.219
9,CN(Cc1noc(C2CC2)n1)C1CCN(CCc2cnn(C)c2)C1 (stereo not given),11.2
10,CN(CCOc1ccc(C#N)cc1)CC1CCS(=O)(=O)C1 (stereo not given),22.6
11,CC(Cn1ccnc1)NC(=O)N1CCN(Cc2ccsc2)CC1 (stereo not given),31.9
12,CCn1ncc2c1CCCC2NCC1=Cc2ccccc2OC1 (stereo not given),63.9
13,Cc1cc(C)n(CC2CCCN2C(=O)c2ccc(NC3CC3)nc2)n1 (stereo not given),-5.07
14,CNC(=O)NCC1CCC2(CCN(C(=O)c3cccnc3)CC2)CO1 (stereo not given),41.2
15,Cc1ccc(C(CNC(=O)Cc2nc3ncccn3n2)N(C)C)cc1 (stereo not given),56.8
16,Cc1nn(C)c(C)c1CN(C)S(=O)(=O)c1c(C)n[nH]c1C,53.5
17,COc1ccc(CN(C)CCS(=O)(=O)c2ccc(Cl)cc2)cc1OC,68.8
18,CC(C(=O)O)n1nc(C(F)(F)F)c(Cl)c1C1CC1 (stereo not given),7.3
19,NC(=O)CCSCc1ccc(Br)c(F)c1,52.8
20,CC(C(=O)N1CCc2ccccc2C1)N(C)Cc1cscn1 (stereo not given),32.9
21,CC(C)c1nc2n(n1)CC(NCc1cc3ccccc3o1)CC2 (stereo not given),43.2
22,CN1CCC(N2CCC(CN(Cc3ccncc3)C3CCC3)CC2)CC1,53.8
23,O=C(Cc1ccccn1)N1CCC(c2noc(-c3ccncc3)n2)CC1,-8.12
24,CN1CCN(c2ccc(Cl)cc2NC(=O)c2ccco2)CC1,35.1
25,Cc1noc(C2CCCN(Cn3cc(Br)cn3)C2)n1 (stereo not given),-12.2
26,COc1ccc(NC(=O)Nc2cnc(N3CCN(C)CC3)nc2)cc1Cl,45
27,c1ccc(OCc2n[nH]c3c2CN(Cc2cccs2)C3)nc1,-0.804
28,CCOCC1c2c(cnn2CC2CC2)CCN1C(=O)c1ccncn1 (stereo not given),6.72
29,CC(=O)N1CC(=O)N(c2cnn(C)c2)CC12CCN(Cc1ccsc1)C2 (stereo not given),23.5
30,c1ccc(OC[C@H]2CCC[C@]23CN(Cc2nccs2)CCO3)nc1,38.7
